TSHR antag = antagonists of human thyroid stimulating hormone receptor. P16473. TSHR-expressing cells, TSH-stimulated cAMP HTRF, 2 h; stronger effect = lower value. activity change, negative = inhibition, % at 11.5 µM. 330,000 compounds, 0.2% hits. AID 504810;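 active = activity change below a set negative limit, meaning inhibition stronger than a set level, cut at about -70% in these data; inconclusive = activity change between two set negative limits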; also: % is scaled to controls: 0 for no effect and ±100 for the full control effect
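Freshly harvested TSHR cells receive pin-tooled compound, then EC80 TSH at 4nM final. After 2 hours at 37 deg C, antibody in lysis buffer and cAMP-d2 are added; 30 minutes at ambient temperature precede the HTRF read.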
PLK1 PBD inh = inhibitors of human PLK1 polo-box domain binding. Plk1 PBD binding of FITC phosphopeptide, fluorescence polarization. AID 720504. 360,000 compounds, 2.8% hits. Potency, µM, for the others: max response, negative = inhibition, actives largely listed as inhibitors; also: potency is read from the fitted curve at half-maximal effect; series mostly up to about 57 µM; % is scaled to controls: 0 for no effect and ±100 for the full control effect; nearly all actives have a fitted effect of over 65% in size
Vif-APOBEC3F blk = Vif-A3F binding inhibition; HeLa A3F-eYFP + Vif (tagged APOBEC3F with the HIV-1 protein that degrades it), YFP fluorescence increase; 390,000 compounds, 0.2% hits; Potency, µM (series often up to 46.1 µM), inactives show at the highest dose activity, negative = active; AID 602313; also: potency is read from the fitted curve at half-maximal effect; % of control where 0% means no effect; nearly all actives have a fitted effect of over 65% in size
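HeLa cells stably expressing A3F-eYFP plus Vif, plated and incubated overnight at 37 deg C, then exposed to compounds overnight at 37 deg C. Blocked degradation read as raised yellow fluorescence (Ex 488/Em 500-530).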
VDR inhibitor = blocks the human vitamin D receptor. AID 504847. 400,000 compounds, 0.93% hits. P11473. VDR-SRC2-3 peptide fluorescence polarization, 2 h. Potency, µM, inactives show max response, negative = inhibition, most hits filed as inhibitors; also: potency is read from the fitted curve at half-maximal effect; % is scaled to controls: 0 for no effect and ±100 for the full control effect
Target sequence (P11473 whole entry, looked up): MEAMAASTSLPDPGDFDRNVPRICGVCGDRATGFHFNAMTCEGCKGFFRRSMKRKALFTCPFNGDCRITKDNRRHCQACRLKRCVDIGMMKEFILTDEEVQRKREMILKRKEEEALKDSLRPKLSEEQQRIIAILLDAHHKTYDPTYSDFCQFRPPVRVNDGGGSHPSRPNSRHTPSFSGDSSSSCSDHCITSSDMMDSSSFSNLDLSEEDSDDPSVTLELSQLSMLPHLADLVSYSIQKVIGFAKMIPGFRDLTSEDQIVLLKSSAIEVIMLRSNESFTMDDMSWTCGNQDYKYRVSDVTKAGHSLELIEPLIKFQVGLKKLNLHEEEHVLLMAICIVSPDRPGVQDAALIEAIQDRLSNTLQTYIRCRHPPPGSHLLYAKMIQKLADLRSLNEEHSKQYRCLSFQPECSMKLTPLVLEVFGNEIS
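Compounds are added to VDR with labelled SRC2-3 coactivator peptide and held 2 h at room temperature. Inhibition of the VDR–peptide interaction is then read as a change in fluorescence polarization.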
Vif-APOBEC3G blk = inhibitors of Vif-APOBEC3G interaction; 410,000 compounds, 0.076% hits; AID 602310; HeLa A3G-eYFP + Vif (tagged APOBEC3G with the HIV-1 protein that degrades it), YFP fluorescence, overnight; Potency, µM (top dose mostly 46.1 µM), for inactives: top-dose activity, negative = active, most hits filed as inhibitors; Q9HC16; also: potency is read from the fitted curve at half-maximal effect; % is scaled to controls: 0 for no effect and ±100 for the full control effect; nearly all actives have a fitted effect of over 60% in size
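HeLa cells stably expressing Vif and C-terminally eYFP-tagged A3G, seeded overnight at 37 deg C, then exposed to compound by pintool overnight at 37 deg C. Rise in yellow fluorescence (Ex 488/Em 500-530, Acumen) marks blocked Vif-driven A3G degradation.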
* hit, by the source's call; ? = inconclusive; . = no result given; ! = not active in a repeat. Compounds with a hit are over-represented: about 3.1% of the library has one in this group of screens. Unless noted, calls follow the shape of the dose curve; as a rule, active = well fitted curve in the direction sought with a large enough effect; inconclusive = small, poorly fitted or top-dose-only effect, or another doubt; inactive = no such curve, though single readings can be large; an effect the other way counts as inactive or inconclusive.

SMILES	TSHR antag	PLK1 PBD inh	Vif-APOBEC3F blk	VDR inhibitor	Vif-APOBEC3G blk
CCC(C)N1C(=O)/C(=C/c2ccc3c(c2)CCN3CCCCl)C(=O)NC1=S (configuration not stated)	1.9	0.947µM*	?	0.6%	-1.4%
CCN1C[C@@]2(COC)CC[C@H](O)[C@@]34[C@@H]2C[C@@H]([C@@H]13)[C@]1(O)C[C@@H](OC)C2C[C@H]4[C@H]1[C@H]2OC(C)=O	.	.	.	1.6%	.
O=C(Oc1ccccc1)N1CCC[C@@]2(CCN(Cc3nccs3)C2)C1	.	.	.	-14.1%	.
CCCCC/C=C\C/C=C\C/C=C\C/C=C\CCCC(=O)N[C@H](C)CO	.	.	.	35.5µM*!	.
c1ccc2c(c1)cc1ccc3cccc4ccc2c1c34	.	-1.8%	?	3.1%	-7.6%
CC[C@H](C)[C@H](NC(=O)CN)C(=O)N[C@@H](CC(C)C)C(=O)NCC(=O)N[C@@H](Cc1ccccc1)C(=O)N[C@H](C(=O)N[C@@H](Cc1ccccc1)C(=O)N[C@H](C(=O)N[C@@H](CC(C)C)C(=O)O)[C@@H](C)O)C(C)C	.	.	.	-0.2%	.
CCOC(=O)[C@]12Cc3cc(OC)c(OC)cc3[C@H]1N(Cc1ccccc1)C(=O)c1ccccc12	.	-11.2%	-0.5%	5.2%	-10.5%
CCOC(=O)[C@]12Cc3cc(OC)ccc3[C@H]1N(CCC(=O)OC)C(=O)c1cc(OC)ccc12	.	13.4µM*	.	.	.
CC(=O)OC1C[C@@]2(C)C(c3ccoc3)C[C@H]3O[C@@]32[C@@]2(C)C(=O)C(O)=C3C(C)(C)C(=O)C=C[C@]3(C)C12 (some centres not stated)	.	.	.	3.98µM*	.
CCOC(=O)[C@]12Cc3cc(Cl)ccc3[C@H]1N(Cc1ccccc1)C(=O)c1cc(OC)ccc12	.	10.6µM*	.	.	.
COc1c(/C=C2/C(=O)NC(=O)N(C)C2=O)c(CCN(C)C(=O)c2ccccc2)cc2c1OCO2	8.5	26.7µM*	-8.3%	-22.5%	-1.7%
CCCCCN1C(=O)c2cc(OC)ccc2[C@@]2(C(=O)OCC)Cc3cc(Cl)ccc3[C@@H]12	.	4.74µM*	.	.	.
CC/C=C\C/C=C\C/C=C\C/C=C\C/C=C\CCCC(=O)NCC(=O)O	.	.	.	-0.8%	.
CCOC(=O)[C@]12Cc3cc4ccccc4cc3[C@H]1N(Cc1ccccc1)C(=O)c1ccccc12	.	11.9µM*	.	.	.
CC[C@]1(c2cccc(O)c2)CCCCN(C)C1	.	.	.	4.8%	.
CCOC(=O)[C@]12Cc3cc4ccccc4cc3[C@H]1N(Cc1ccccc1)C(=O)c1cc(OC)ccc12	.	10.6µM*	.	.	.
CN1C(=O)[C@]23CC4=CC=C[C@H](O)[C@H]4N2C(=O)[C@@]1(CO)SS3	.	.	.	3.98µM*	.
CCCCC/C=C\C/C=C\C/C=C\C/C=C\CCCC(=O)OC(CO)CO	.	.	.	35.5µM*!	.
O=C1C=CC(=O)c2c1ccc1c2ccc2ccccc21	.	.	.	3.16µM*	.
CC(=O)O[C@@H]1C[C@@]2(C)C(c3ccoc3)C[C@H]3O[C@]32[C@]2(C)C(=O)C(O)=C3C(C)(C)C(=O)C=C[C@]3(C)C12 (some centres not stated)	.	.	.	14.1µM*	.
COc1ccc(-c2noc(=O)n2Cc2cc(C)ccc2C)cc1	13.5	1.5%	0.6%	0.3%	?
CCOc1ccc(CCNC(=O)c2ccc(-n3c(C)cc4c3CCCC4)cc2)cc1OCC	.	.	?	11.0%	-0.5%
CC[N+](C)(CC)CCCCOc1ccc2c(c1)C(=O)c1cc(OCCCC[N+](C)(CC)CC)ccc1-2	-26.6	10.6µM*	-13.4%	-16.1%	3.0%
CC1CC2CCC(O2)C(C)C(=O)OC(C)CC2CCC(O2)C(C)C(=O)OC(C)CC2CCC(O2)C(C)C(=O)OC(C)CC2CCC(O2)C(C)C(=O)O1 (configuration not stated)	.	.	.	10.0%	.
CCOC(=O)[C@]12Cc3ccccc3[C@H]1N(Cc1ccccc1)C(=O)c1cc(OC)ccc12	.	-28.1%	.	.	.
C=C1CCN([C@@H](Cc2ccccc2)C(=O)Nc2ccc(OC)cc2)S(=O)(=O)c2ccccc21	.	?	-2.3%	-2.2%	-3.8%
N#CSCC(=O)N1c2ccccc2CCc2ccccc21	-27.5	10.6µM*	-16.2%	?	-16.4%

Assay outcomes from PubChem.
